In all, about 320,000 compounds went through this assay and about 8,000 (2.5%) were called active. For the sample, actives were picked, then their nearest neighbours and some compounds at random. Unmarked numbers belong to inactive results. Cut-off read from the data, not from the text of the source: active = activation above about 47%; inactive = the rest.

Sequence of Aryl hydrocarbon receptor (Homo sapiens) (P35869 whole entry, looked up): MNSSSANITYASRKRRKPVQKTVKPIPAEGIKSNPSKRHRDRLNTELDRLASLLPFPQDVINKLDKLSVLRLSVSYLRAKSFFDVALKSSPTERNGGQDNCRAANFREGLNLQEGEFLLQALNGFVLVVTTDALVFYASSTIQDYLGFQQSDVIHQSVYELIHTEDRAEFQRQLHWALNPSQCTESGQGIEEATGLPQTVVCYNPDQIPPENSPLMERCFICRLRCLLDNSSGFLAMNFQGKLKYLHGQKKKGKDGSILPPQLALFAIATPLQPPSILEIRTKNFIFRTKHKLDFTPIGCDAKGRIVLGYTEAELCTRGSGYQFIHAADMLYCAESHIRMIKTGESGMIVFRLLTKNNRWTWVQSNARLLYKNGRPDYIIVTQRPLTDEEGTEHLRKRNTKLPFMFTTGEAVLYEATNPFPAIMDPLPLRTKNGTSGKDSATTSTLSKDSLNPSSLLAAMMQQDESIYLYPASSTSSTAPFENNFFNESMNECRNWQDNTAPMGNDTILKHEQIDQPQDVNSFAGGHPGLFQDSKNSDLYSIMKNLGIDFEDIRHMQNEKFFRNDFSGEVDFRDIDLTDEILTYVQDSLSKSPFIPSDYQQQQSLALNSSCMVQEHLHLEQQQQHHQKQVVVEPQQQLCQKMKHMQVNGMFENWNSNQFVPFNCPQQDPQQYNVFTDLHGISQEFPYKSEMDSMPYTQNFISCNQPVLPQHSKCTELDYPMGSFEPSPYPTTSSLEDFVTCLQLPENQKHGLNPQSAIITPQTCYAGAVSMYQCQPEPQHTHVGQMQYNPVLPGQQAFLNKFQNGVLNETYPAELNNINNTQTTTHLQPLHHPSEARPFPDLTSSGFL

The assay has as its target Aryl hydrocarbon receptor (Homo sapiens) (UniProt P35869). The assay is described as follows: AHR activators, primary screen, cell-based, luminescence, luciferase reporter, human (AID 2796).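 Note: 0% = vehicle wells and 100% = reference agonist.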 To be noted: AHR-responsive luciferase reporter cells, at 5 µM, hits give high values.
For `CN(C(=O)CSc1nncc2ccccc12)C1CCCCC1`, the activation is 8.04%.
In the case of `CCCNC(=O)CSc1nc(Cc2ccccc2)nc2ccccc12`, the activation is -0.23%.
With `O=C(NCCCn1ccnc1)c1cc2c(s1)CCCC2`, the activation is 46.3%.
Consider `CC(Sc1nnc(COc2ccccc2)n1-c1ccccc1)C(=O)O` (stereo not given), for which the activation was -2.4%.
To `COc1ccc(C(=O)NC(=S)Nc2ccccc2N2CCN(S(C)(=O)=O)CC2)cc1OC` belongs 0.97%.
On to `Cc1nc(SCC(=O)NC2CCCCC2C)c(C#N)c(C)c1C` (stereo not given), for which the activation was -1.86%.
Regarding `Cc1c(C(=O)NCC(c2ccco2)N2CCCC2)oc2ccc(Cl)cc12` (stereo not given), the activation is 91.5% (active).
As to `O=C(COc1ccc(-c2ccccc2)cc1)NN=C1CCCC1`, the activation was 52.1% (active).
Next, `O=C(NCc1cccnc1)C(=O)Nc1nc(-c2ccccc2)cs1`: 8.85%; `CCC(C(=O)OC)n1cnc2c(oc3ccccc32)c1=O` (stereo not given): 2.16%; `CC(=O)Nc1cccc(-c2csc(Nc3cccc(C)n3)n2)c1`: 61.1% (active).
Consider `O=C(Nc1ccccc1)Nc1nc2ccccc2s1`, for which the activation is 74.5% (active).
As to `O=C(Nc1ccc(OC(F)(F)F)cc1)c1ccc2c(c1)no[n+]2[O-]`, the activation is 93.6% (active).
As for `COc1cc(C2OC(c3cc(OC)c(OC)c(OC)c3)C(C)C2C)cc(OC)c1OC` (stereo not given), the activation is 3.59%.
With `COc1ccc(Cc2nnc(NC(=O)c3cc(OC)c(OC)c(OC)c3)s2)cc1OC`, the activation was 0.25%.
With `COc1cccc(/C(C)=N/Nc2ncc(Cl)cc2Cl)c1`, the activation was 53.5% (active).
To `O=C(Cc1c(F)cccc1Cl)Nc1ccc(-n2cnnn2)cc1` belongs 0.09%; to `N#Cc1nc(-c2cccc3ccccc23)oc1N`, -2.82%.
For `CC(C)CNS(=O)(=O)c1ccc(C(=O)Nc2ccc3c(c2)OCO3)cc1`, the activation was 9.22%.
`O=C(c1ccc(Cl)c([N+](=O)[O-])c1)N1CCN(c2ccccc2)CC1`: the activation was 2.09%.
As for `Cn1c(=O)c2cn(-c3cccc4ccccc34)cc2n(C)c1=O`, the activation is 18.1%.
Turning to `CC(NC(=O)COC(=O)c1ccc(Cl)cc1O)c1ccc(F)cc1` (stereo not given), the activation was 3.35%.
As to `CCN1CCN(C(=O)CN(C)S(=O)(=O)c2ccc3ccccc3c2)CC1`, the activation is -1.56%.
In the case of `Cc1ccc(C(=O)N(CC(=O)NC2CCCC2)c2ccc(F)cc2)s1`, the activation was 2.22%.
On to `Cc1nonc1NC(=O)c1oc2ccccc2c1C`, for which the activation was 12.5%.
As to `Cc1nc(-c2ccccc2)sc1C(=O)/C=C/N(C)C`, the activation is 3.46%.
Regarding `Cc1ccc(NS(=O)(=O)c2ccc(N/N=C/c3ccccc3OCC(=O)O)c([N+](=O)[O-])c2)c(C)c1`, the activation is 2.69%.
Turning to `CC(C)N(Cc1nc(-c2ccc3c(c2)OCO3)no1)CC1CCC(=O)N1` (stereo not given), the activation was 16.6%.
Take `Cc1cccc(C)c1Nc1nnc(SCC(=O)NCCCN2CCCC2=O)s1`: the activation was -0.54%.
`CCOc1ccc(/C=C(/NC(=O)c2ccccc2)C(=O)NCCC(=O)O)cc1`: the activation was 3.46%.
Take `CCCN(C(=O)CSc1nnc(N)s1)c1c(N)n(Cc2ccccc2)c(=O)[nH]c1=O`: the activation was 0.7%.
Take `O=[N+]([O-])c1ccc2oc(-c3cccc(O)c3)nc2c1`: the activation is 78% (active).
Consider `O=C(Nc1cccc(NC(=O)c2cccc(F)c2)c1)c1ccccc1`, for which the activation was 26.6%.
For `Cc1cc2nc(-c3ccc(NC(=O)c4cccnc4)cc3)oc2cc1C`, the activation is -6.99%.
For the compound `CCOCC(=O)Nc1cc(OC)c(Cl)cc1OC`, the activation was 19.9%.
Take `Brc1ccc(Nc2c3c(nc4ncnn24)CCC3)cc1`: the activation was 104% (active).
As to `CCc1ccc(NC(=O)C(=O)N/N=C(\C)CC(=O)NCCOC)cc1`, the activation was 8.77%.
Turning to `COC(=O)c1ccc(C(NC(=O)OCc2ccccc2)/C(C)=C/[C@@H](C)C(=O)NCc2ccc(OC)c(OC)c2)cc1` (stereo not given in full), the activation was 6.4%.
Take `Cc1ccccc1N1C(=O)C(Oc2ccc(Cl)cc2)C1CNCC1CCCO1` (stereo not given): the activation is -0.77%.
With `Cc1cc2oc(C(=O)Nc3c(C)n(C)n(-c4ccccc4)c3=O)c(C)c2cc1Cl`, the activation is 81% (active).
Turning to `COc1ccc(C2Nc3ccccc3C(=O)N2c2ccc(Cl)cc2)cc1Cn1cc([N+](=O)[O-])cn1` (stereo not given), the activation was 57.9% (active).
Turning to `CCOC(=O)c1cc(NC(=O)c2cccnc2)ccn1`, the activation is 4.05%.
For `COc1cccc(-n2c(=S)[nH]c3c(oc4ccccc43)c2=O)c1`, the activation was 64.8% (active).
As for `Cc1ccc(C(=O)N2CCN(S(=O)(=O)N3CCOCC3)CC2)cc1`, the activation was 4.12%.
With `CSc1ccccc1NC(=O)c1cc(Cl)sc1Cl`, the activation is 0.71%.
Next, `CCOC(=O)N1CCN(C(=O)c2ccccc2SCC(=O)NCC2CCCCC2)CC1`: 1.83%; `O=C(c1ccc2c(c1)OCO2)N1CCOCC1`: 0.36%.
Turning to `O=C(CSc1nn(-c2ccc(F)cc2)c(=S)s1)NC1CCS(=O)(=O)C1` (stereo not given), the activation is 3.28%.
Regarding `O=C(Nc1ccc2c(c1)OCCO2)C1CCCN(c2ncccn2)C1` (stereo not given), the activation is 20.4%.
Next, `O=C(NNC(=O)c1cccnc1)Nc1ccccc1`: -0.59%.
Take `O=C(Cn1cnc2ccccc2c1=O)NCC1COc2ccccc2O1` (stereo not given): the activation is 0.29%.
As for `Cc1cc(C)cc(NC(=S)NCc2ccc(F)cc2)c1`, the activation is 4.28%.
As for `O=C(CSc1nnc(-c2ccccc2O)o1)NC1CCCCC1`, the activation is -6.68%.
In the case of `Nc1ccc2nn(-c3ccc(Cl)cc3)nc2c1`, the activation is 109% (active).
Turning to `Cc1cc(/C=C2/NC(=O)NC2=O)c(C)n1-c1cccnc1`, the activation was 26.3%.
For the compound `CCOC(=O)c1c(C2CC2)csc1NC(=O)CSCc1c(C)noc1C`, the activation was 74.2% (active).
Take `CN1CCN(c2ccc([N+](=O)[O-])c(Sc3nc4ccccc4[nH]3)c2)CC1`: the activation was 50% (active).
As for `COc1ccc(NC(=O)C(CC(C)C)NC(=O)C2CCC(C)CC2)cc1` (stereo not given), the activation was 1.21%.
Turning to `OC(c1ccc(Cl)cc1)C(CN1CCOCC1)c1ccccc1` (stereo not given), the activation is 2.39%.
For `CC(C)=CCN1CCN(Cc2ccc(Oc3ncccn3)cc2)CC1CCO` (stereo not given), the activation was -1.11%.
Take `Cc1cccc(-c2oc3ccc(-c4ccc5c(c4)OCO5)cc3c2C#Cc2cncn2C)c1`: the activation is 26.5%.
For `CCOC(=O)c1ccc(NC(=O)C2CC(=O)N(c3ccc4c(c3)OCCO4)C2)cc1` (stereo not given), the activation is -1.04%.
Next, `Cc1cc(C(=O)NNC(=O)CCC2CCCCC2)c(C)o1`: 1.65%; `O=C(CN1C(=O)NC2(CCCCCCC2)C1=O)NCc1ccc(F)cc1`: 2.09%.
In the case of `Cc1cnc(C(=O)OCC(=O)Nc2ccc(Cl)cc2Cl)cn1`, the activation was 2.01%.
Consider `COc1cc(OC)c(C(=O)Nc2ccc(N(C)C)cc2)cc1OC`, for which the activation is -7.49%.
For `c1ccc(-c2nccc(-c3ccc(-n4cnc5ccccc54)cc3)n2)nc1`, the activation was -6.06%.
For the compound `COc1ccc(-c2cc(C(=O)NCCCN3CCCC3=O)c3ccccc3n2)cc1OC`, the activation was 11.6%.
In the case of `CCCCNC(=O)N1CCCC(N(C)CCc2ccc(OC)c(OC)c2)C1` (stereo not given), the activation is -0.75%.
In the case of `COCCNc1nc(-c2ccccc2)nc2c1oc1ccccc12`, the activation was 88.9% (active).
As to `CCCc1cc(=S)n2c([nH]c3ccccc32)c1C#N`, the activation was 63.8% (active).
On to `Clc1ccccc1SCc1nc2ccccc2[nH]1`, for which the activation was -2.01%.
Next, `C/C(=N\Nc1nc(Nc2ccccc2)nc(N2CCOCC2)n1)c1cccs1`: 56.8% (active).
With `COc1ccc(OC)c(/C=N/NC(=O)c2ccc[n+](CC(=O)c3ccccc3)c2)c1`, the activation was 12.9%.
Take `COc1ccccc1N1CCN(C(=O)C2Cc3ccccc3CN2C(=O)c2ccco2)CC1` (stereo not given): the activation was 1.25%.
Consider `C#CCNc1ccc(C(=O)OCC)cc1`, for which the activation was -1.69%.
For the compound `Cc1cccc(NC(=O)N(Cc2cc3cc(C)cc(C)c3[nH]c2=O)CC2COCCO2)c1` (stereo not given), the activation was 59.6% (active).
To `N#Cc1ccc(OCCN2C(=O)NC3(CCSC3)C2=O)cc1` (stereo not given) belongs -2.11%.
`O=C(Nc1cccc(-n2cnnn2)c1)c1cccnc1`: the activation is 4.54%.
As for `O=C(c1ccc(F)cc1)N1CCC(n2nnc3ccccc32)CC1`, the activation is -1.01%.
Take `O=C(OCC(=O)N1CCN(c2ccccc2)CC1)c1ccc([N+](=O)[O-])s1`: the activation was 0.3%.
As to `CC(C)Cn1c(CCC(=O)O)ccc1-c1cccs1`, the activation is -1.84%.
Consider `CCS(=O)(=O)N1Cc2ccccc2CC1C(=O)Nc1nc2ccc(F)cc2s1` (stereo not given), for which the activation was -3.42%.
In the case of `CCOCCCNC(=O)C(NC(=O)CNC(=O)c1ccccc1)c1ccc(C)cc1` (stereo not given), the activation is 0.56%.
Consider `Clc1ccc(Cl)c(Oc2ccc(Oc3nc(Cl)ccc3Cl)cc2)n1`, for which the activation was -1.7%.
For `Nc1nnn(CC(=O)N/N=C/c2ccccc2)n1`, the activation is 0.68%.
Regarding `Cc1nc(-c2ccc(Cl)cc2)sc1C(=O)NN`, the activation was 10.3%.
`CC(C)C(C(=O)NC1CCCCC1)N(CC1CCCO1)C(=O)CNS(=O)(=O)c1ccc(F)cc1` (stereo not given): the activation is -1.33%.
For `Cc1c2cnn(CC(=O)NCc3ccccn3)c(=O)c2c(C)n1Cc1ccc(Cl)cc1`, the activation is 1.4%.
Next, `COc1ccc(-c2[nH]nc(-c3ccccc3)c2-c2nc3ccccc3[nH]2)cc1`: 4.79%.
As for `CN1CCN(S(=O)(=O)c2cccc(C(=O)Nc3sccc3C#N)c2)CC1`, the activation is 3.96%.
`Clc1ccc(Nc2ccc3ccccc3n2)cc1`: the activation was 73.6% (active).
With `CCOc1ncccc1C(=O)NNC(=O)c1cccc(S(=O)(=O)Nc2ccccc2OC)c1`, the activation was -1.36%.
For the compound `O=C(Nc1ccc(C(F)(F)F)cc1)c1cccc(-n2cnnn2)c1`, the activation was 102% (active).
With `CCOC(=O)CSc1ccccn1`, the activation was -0.06%.

Source of the values: PubChem BioAssay AID2796 (The Scripps Research Institute Molecular Screening Center, 2010).
